In PubChem BioAssay (NCI):
About 83,000 compounds went through this panel and 20% of them were active in at least one assay; those are over-represented in the sample as a whole.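 In brief: 96-well plates, 48 h treatment, single concentration, percent growth endpoint.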 A number with no mark means an inactive call. Calls of active or inactive are those of the source. The calls were made as follows: active = growth percent below 10; inactive = the rest.

Experiments:
Test in all cases: NCI-60 one-dose screen, 48 h (100 = growth as untreated, 0 = no growth, -100 = all killed)
SK-MEL-2 melanoma = settings: 10 µM unless noted
SN12C renal = settings: 10 µM unless noted
UO-31 renal = settings: 10 µM unless noted
TK-10 renal = settings: 10 µM unless noted
ACHN renal = settings: 10 µM unless noted
CAKI-1 renal = settings: 10 µM unless noted
A498 renal = settings: 10 µM unless noted
CCRF-CEM leukemia = settings: 10 µM unless noted
MOLT-4 leukemia = settings: 10 µM unless noted
SR leukemia = settings: 10 µM unless noted
RPMI-8226 leukemia = settings: 10 µM
OVCAR-8 ovarian = settings: 10 µM unless noted
OVCAR-5 ovarian = settings: 10 µM unless noted
OVCAR-4 ovarian = settings: 10 µM unless noted
SK-OV-3 ovarian = settings: 10 µM
IGROV1 ovarian = settings: 10 µM unless noted
HS 578T breast = settings: 10 µM unless noted
NCI/ADR-RES ovarian = settings: 10 µM unless noted
OVCAR-3 ovarian = settings: 10 µM unless noted

Row | SMILES | growth (SK-MEL-2 melanoma) | growth (SN12C renal) | growth (UO-31 renal) | growth (TK-10 renal) | growth (ACHN renal) | growth (CAKI-1 renal) | growth (A498 renal) | growth (CCRF-CEM leukemia) | growth (MOLT-4 leukemia) | growth (SR leukemia) | growth (RPMI-8226 leukemia) | growth (OVCAR-8 ovarian) | growth (OVCAR-5 ovarian) | growth (OVCAR-4 ovarian) | growth (SK-OV-3 ovarian) | growth (IGROV1 ovarian) | growth (HS 578T breast) | growth (NCI/ADR-RES ovarian) | growth (OVCAR-3 ovarian)
1 | O=C(Nc1ccc(Cl)c(Cl)c1)OCn1ncc2ccc([N+](=O)[O-])cc21 | 85% | 95.1% | 45.9% | 92.9% | 83.5% | 73% | 60.1% | 81.8% | 70.6% | 76.7% | 83.4% | 89% | 77.5% | 93.6% | 86.2% | 75.5% | 75.4% | 84.1% | –
2 | Nc1nc2c(s1)CCc1c-2c(Br)n(Cc2ccccc2)c1Br | 99.7% | 87.7% | 72.9% | 88.1% | 19.4% | 81.5% | 91.5% | 2.66% (active) | 11% | 20.8% | 51.7% | 74.3% | 105% | 81.8% | 108% | 104% | 96.9% | 89.7% | 52.5%
3 | Cc1ccc2c(N/N=C\c3ccco3)cc(C)nc2n1 | 114% | 77.2% | 35.1% | 93.8% | 39.5% | 66% | 50.3% | 5.24% (active) | 37% | -8.66% (active) | 64.7% | 69.6% | 80.4% | 46.9% | 98.6% | 49% | 86.3% | 71.8% | 88%
4 | O=C(O)CCN1CCN(c2cccc(Cl)c2)CC1 | 107% | 100% | 106% | 138% | 94.8% | 87.6% | 94.2% | 105% | 91.3% | 88% | 112% | 99.1% | 98.9% | – | 104% | 105% | 105% | 112% | 122%
5 | COc1nc2c(cc1S(=O)(=O)c1ccccc1)CCc1c-2cnn1-c1ccccc1Cl | 92.2% | 59% | 40.2% | 42.2% | 62.5% | 49.9% | -1.8% (active) | 60.8% | 42.9% | 37.9% | 56.8% | 59.8% | 70.6% | 67.8% | 85.7% | 77.1% | 68.4% | 70.2% | 70.8%
6 | CC(C)(C)CC(C)(C)N(CSc1ccc(Cl)cc1)CSc1ccc(Cl)cc1 | 74.4% | 16.6% | 25.5% | 76.5% | 63.8% | 24.9% | -7.24% (active) | -19.8% (active) | -34.5% (active) | -32.7% (active) | -25% (active) | 44.6% | 63.4% | 50.1% | 71% | 2.44% (active) | 66.6% | 45.6% | 41.4%
7 | CCCCC(=O)N/N=C/c1cc(I)cc(I)c1O | 64.3% | 56.3% | 34.9% | 49.3% | 23.6% | 21.6% | 70.4% | 14.9% | 28.2% | 16.8% | 53% | 36.6% | 59.6% | 34.1% | 58.6% | 35.8% | 76.6% | 23.9% | 18.7%
8 | O=C1C2CC3C(CC2C(=O)[N]1[Sn]([c]1ccccc1)([c]1ccccc1)[c]1ccccc1)C1(Cl)C(Cl)=C(Cl)C3(Cl)C1(Cl)Cl (stereo not drawn) | -93.5% (active) | -87.3% (active) | -98.3% (active) | -100% (active) | -99.8% (active) | -92.8% (active) | -95.5% (active) | -43.3% (active) | -46.1% (active) | -50.1% (active) | -52.3% (active) | -97.5% (active) | -100% (active) | -83% (active) | -100% (active) | -66.2% (active) | -20% (active) | -55.5% (active) | -97.3% (active)
9 | O=C1c2[nH]cc(CN[C@@H]3CCCN3)c2C(=O)c2c1c(O)c1ccccc1c2O | -17.3% (active) | -32% (active) | -31.1% (active) | -89.3% (active) | -92.8% (active) | -18.4% (active) | 38.1% | -85.6% (active) | -84.7% (active) | -69.6% (active) | -55.5% (active) | -92% (active) | -95% (active) | – | -100% (active) | -83% (active) | -50% (active) | 20.3% | -95.9% (active)
10 | Oc1ccc(Cl)cc1CNc1nc2ccccc2[nH]1 | 87.1% | 61.1% | 56% | 88.2% | 57% | 64% | 59.6% | -21.4% (active) | -25.1% (active) | -31.7% (active) | -21.2% (active) | 42.8% | 98.9% | – | 87.1% | – | 89% | 38.6% | -73.8% (active)
11 | Cc1c(NCC(=O)Nc2nc3ccccc3[nH]2)c(=O)n(-c2ccccc2)n1C | 104% | 99.4% | 81.5% | 117% | 97.3% | 97.9% | 74% | 93.3% | – | 92.4% | 96.7% | 99.9% | 92.5% | 88.3% | 106% | 102% | 101% | 101% | 109%
12 | O=C1/C(=C/c2ccc(Cl)cc2)CN(Cc2cn(CCCNc3ccnc4cc(Cl)ccc34)nn2)C/C1=C\c1ccc(Cl)cc1 | -35.2% (active) | -80.2% (active) | -98% (active) | -56.6% (active) | -99.3% (active) | -20.4% (active) | -61.3% (active) | -31.2% (active) | – | -31.9% (active) | -49.3% (active) | -42.3% (active) | -74.1% (active) | -9.71% (active) | -48.5% (active) | -0.666% (active) | 9.27% (active) | 2.36% (active) | -90.4% (active)
13 | CC1(C)N=C(N)N=C(N)N1c1cccc(/C=C/C=C/c2cccc([N+](=O)[O-])c2)c1 | 67.2% | 83.6% | 81.5% | 50.9% | 95.6% | 96.9% | 65.2% | 35% | 45.5% | 37% | 8.42% (active) | – | 44.7% | – | 83.3% | 35.3% | 95% | 108% | 30.1%
14 | COc1cc2nc(N3CCC[C@H](NC4=CC(=O)c5ccccc5C4=O)C3)nc(N)c2cc1OC | 111% | 65.4% | -76.1% (active) | -72.6% (active) | -100% (active) | -56.6% (active) | 93% | -23.5% (active) | -41.3% (active) | -20.1% (active) | -50.1% (active) | -57.2% (active) | 125% | – | 116% | -81.6% (active) | -49.1% (active) | 29.4% | -57.7% (active)
15 | Cc1nc2cc(Nc3nc(N4CCOCC4)nc(N4CCN(C)CC4)n3)ccc2n1Cc1ccccc1 | 106% | 101% | 81.7% | 106% | 96.6% | 93.3% | 92.4% | 96.2% | – | 93% | 102% | 98.3% | 96.7% | – | 103% | 103% | 108% | 110% | 115%
16 | CCCOC(=O)c1ccc2c(c1)[N+](=O)C(C(=O)c1ccccc1)=C(C(F)(F)F)[N+]2=O | -87.6% (active) | -92.3% (active) | -89% (active) | -99.1% (active) | -91.8% (active) | -92.5% (active) | -90.9% (active) | -64.4% (active) | -63.3% (active) | -41.4% (active) | – | -86% (active) | -87.7% (active) | – | -99.9% (active) | -74.4% (active) | -52% (active) | -43.1% (active) | -95.3% (active)
17 | COc1ccc(/C=C2\CN(Cc3cn(CCCNc4ccnc5cc(Cl)ccc45)nn3)C/C(=C\c3ccc(OC)c(OC)c3)C2=O)cc1OC | 27.7% | -38% (active) | 33.2% | 14.3% | -38% (active) | 31% | 23.5% | -15.2% (active) | -13% (active) | – | -35.5% (active) | 6.8% (active) | 2.05% (active) | 21.3% | 36.5% | 31.7% | 34% | 94.4% | 12.7%
